Records with an inconclusive call do not appear. The source holds several records for some structures; these can differ, active in one and inactive in another. Active and inactive are the calls of the source. Calls come from the whole dose curve; as a rule, active = well fitted cell-killing curve with a large enough effect in the repeat runs; inconclusive = weak or mixed curves, or effect the other way; inactive = flat fitted curve, though single readings scatter.
assay: Human pregnane X receptor (PXR) small molecule agonists, qHTS cell viability counter screen (AID 1346977); details: PXR-Luc HepG2 viability, CellTiter-Fluor, 24 h; series mostly up to 92.4 µM; activity change, negative = cytotoxicity: at the top concentration; note: nearly all actives have a fitted effect of over 50% in size
Excerpt: U.S. Tox21 Program National Center for Advancing Translational Sciences [NCATS] NIH Chemical Genomics Center [NCGC] U.S. Environmental Protection Agency [EPA] National Institutes of Environmental Health Sciences [NIEHS] National Toxicology Program [NTP] U.S. Food and Drug Administration [FDA] Tox21 Assay Overview: The human pregnane X receptor (hPXR) regulates the expression of several drug metabolizing enzymes and induction of these proteins is a major mechanism for developing drug resistance in cancer. One such key enzyme catalyzing the drug metabolism is cytochrome P450 3A4 (CYP3A4). Changes in CYP3A4 expression affect drug metabolism, thereby reducing the therapeutic efficacy and altering toxicological response to a drug and which finally causes adverse drug interaction. To screen Tox21 libraries for compounds that activate hPXR-mediated CYP3A4 gene expression, PXR-Luc HepG2 cells were used. Also cytotoxicity of the compounds was tested in parallel by measuring the cell viability using CellTiter-Fluor assay system in the same wells.
Tox21 Assay Protocol Summary: PXR-Luc HepG2 cells were dispensed at 2,000 per well in 5uL of assay medium containing 5% charcoal-stripped FBS into white solid bottom 1536-well plates (Corning Life Sciences, Corning, NY) using a Multidrop Combi (Thermo Scientific, Waltham, MA) dispenser. The assay plates were incubated at 37 C and 5% CO2 for 5hr, and then 23nL of compounds dissolved in DMSO and positive control were transferred using a Pintool station (Wako, San Diego, CA). The assay plates were incubated at 37C and 5% CO2 for 24hr. For cytotoxicity read, after 23hr incubation at 37C, 1uL CellTiter-Fluor reagent (Promega Corporation, Madison, WI) was added to each well of the assay plates using Flying Reagent Dispenser (FRD, Aurora Discovery, San Diego, CA). After 1hr incubation at 37C and 5% CO2, the fluorescence signal was quantified using a ViewLux plate reader (PerkinElmer, Shelton, CT).
% is set by controls: 0 for no effect and ±100 for the full control effect; potency is the fitted concentration of half-maximal effect.

Structure (SMILES)	activity change, negative = cytotoxicity	Potency
CC/C=C\CCOC(C)=O	4.25% (inactive)	–
NC(=O)c1ccc(N)cc1	-0.428% (inactive)	–
O=C(O)Cc1ccc(CCNS(=O)(=O)c2ccc(Cl)cc2)cc1	5.67% [at 42.5 µM] (inactive)	–
Cc1cccc(C)c1NC(=O)C(C)N (stereo not given)	3.9% [at 42.5 µM] (inactive)	–
CCCCC(CC)COC(=O)c1ccccc1O (stereo not given)	3.06% [at 42.5 µM] (inactive)	–
NC(=O)c1cn(Cc2c(F)cccc2F)nn1	5.91% [at 42.5 µM] (inactive)	–
CC(=O)Nc1c(I)cc(I)c(C(=O)O)c1I	17.4% [at 42.5 µM] (inactive)	–
CN(C)CCCSc1ccccc1NC(=O)/C=C/c1ccccc1	-22.1% [at 42.5 µM] (inactive)	–
NC(CSCC(=O)O)C(=O)O (stereo not given)	14.9% [at 42.5 µM] (inactive)	–
CC1(C)C(O)C(C)(C)C1O (stereo not given)	0.0076% (inactive)	–
N=c1nc(N2CCCCC2)cc(N)n1O	8.34% [at 42.5 µM] (inactive)	–
C1OCOCO1	5.62% (inactive)	–
CC(C)(O)C(=O)c1ccccc1	-0.351% (inactive)	–
CC(C(=O)O)c1ccc(CC2CCCC2=O)cc1 (stereo not given)	-1.59% [at 42.5 µM] (inactive)	–
COC(=O)NN	3.36% (inactive)	–
CC(C)NCC(O)c1ccc(NS(C)(=O)=O)cc1 (stereo not given)	-1.59% (inactive)	–
CCCCCCCCCCCCN(CCCCCCCCCCCC)CCCCCCCCCCCC	14.7% (inactive)	–
COC(=O)C1=C(C)NC(C)=C(C(=O)OC)C1c1ccccc1[N+](=O)[O-]	–	48.6 µM (active) and inactive
C[N+](C)(C)CC(O)CC(=O)[O-] (stereo not given)	-0.742% [at 42.5 µM] (inactive)	–
CCN(CC)CCNC(=O)c1cc(S(C)(=O)=O)ccc1OC	1.13% [at 42.5 µM] (inactive)	–

Structure (SMILES)	activity change, negative = cytotoxicity	Potency
COc1nc(N)nc2c1ncn2[C@@H]1O[C@H](CO)[C@@H](O)[C@@H]1O	11.6% [at 42.5 µM] (inactive)	–
CCCN1CCCC[C@H]1C(=O)Nc1c(C)cccc1C	4.45% [at 42.5 µM] (inactive)	–
CC(C)(C)c1nnc(NS(=O)(=O)c2ccccc2)s1	-3.66% [at 42.5 µM] (inactive)	–
CCOC(=O)CCC(C)=O	14.4% (inactive)	–
CC/C=C\CC/C=C/C(OCC)OCC	-0.0093% (inactive)	–
N=C(N)c1ccccc1	0.278% (inactive)	–
Nc1cc(=O)[nH]c(N)n1	0.185% [at 42.5 µM] (inactive)	–
NC(=O)COCCN1CCN(C(c2ccccc2)c2ccc(Cl)cc2)CC1 (stereo not given)	18.9% [at 42.5 µM] (inactive)	–
Nc1c2c(nc3ccccc13)CCCC2O (stereo not given)	-19.5% [at 42.5 µM] (inactive)	–
O=C(O)CCCc1ccccc1	8.92% [at 42.5 µM] (inactive)	–
N#Cc1ccc(C2CCCc3cncn32)cc1 (stereo not given)	4.47% [at 42.5 µM] (inactive)	–
CCC(=O)OC(C)c1ccccc1 (stereo not given)	27.6% (inactive)	–
CN(C)CCCNCCCN(C)C	17% (inactive)	–
Cn1c(N)c(N=O)c(=O)n(C)c1=O	2.45% (inactive)	–
CCCCCCCCCCCC	5.72% (inactive)	–
CS(=O)(=O)O	8.48% (inactive)	–
COc1cc(C(=O)N2CCCCCCC2)cc(OC)c1OC	-1.64% [at 42.5 µM] (inactive)	–
C=C1CC[C@H]2C[C@@H]1C2(C)C	-2.6% (inactive)	–
CO[C@]12C[C@@H](COC(=O)c3cncc(Br)c3)CN(C)[C@@H]1Cc1cn(C)c3cccc2c13	-11.2% [at 42.5 µM] (inactive)	–
O=C1NC(=O)[C@@]2(CCOc3ccc(F)cc32)N1	5.17% [at 42.5 µM] (inactive)	–
